Assay outcomes deposited in PubChem BioAssay by National Center for Advancing Translational Sciences (NCATS).
An excerpt weighted towards active compounds, which were near 7.5% of everything screened.
ELG1 genotoxic: qHTS screen for small molecules that induce genotoxicity in human embryonic kidney (HEK293T) cells expressing luciferase-tagged ELG1; HEK293T ELG1-luciferase reporter, luminescence, 16 h; hit rate 1.3% among 330,000; Potency, µM (highest dose often 46 µM), for inactives: top-dose activity change, positive = activation, hits mostly activators; AID 504466, 2011; further: % of control where 0% means no effect; nearly all actives have a fitted effect of over 60% in size
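Screening used a luciferase reporter fused to human ELG1 in HEK293T cells. Luminescence was read on a CCD plate imager after 16 hr exposure and 30 min ONE-Glo incubation.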
SMN2 splice up: qHTS Assay for Enhancers of SMN2 Splice Variant Expression | HEK293 SMN2-luciferase splicing reporter, luminescence, 30-36 h | Potency, µM (series often up to 46.1 µM), without a hit: at the highest dose activity change, positive = activation, most hits filed as activators | hit rate 2.8% among 210,000 | AID 1458, 2008; further: % of control where 0% means no effect; nearly all actives have a fitted effect of over 55% in size
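HEK293 cells carry an SMN2 minigene-luciferase reporter in which exon 7 inclusion puts luciferase in frame. Cells were seeded at 2000 cells/well, attached for 10-12 hours, then exposed to compounds for 30-36 hours at 37C before ONE-Glo luminescence.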
FLuc counter: qHTS profiling assay for firefly luciferase inhibitor/activator using purifed enzyme and Km concentrations of substrates (counterscreen for miR-21 project). Potency, µM (top dose mostly 57.5 µM), without a hit: at the top dose activity change, negative = inhibition, most hits filed as inhibitors. Luciferin 4-monooxygenase (Photinus pyralis), P08659. hit rate 6.9% among 360,000. AID 588342, 2011. purified FLuc, Km substrates, luminescence inhibition;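 further: plate controls were vehicle for no effect and reference inhibitor for full effect; nearly all actives have a fitted effect of over 55% in size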
Target sequence (P08659 whole entry, looked up): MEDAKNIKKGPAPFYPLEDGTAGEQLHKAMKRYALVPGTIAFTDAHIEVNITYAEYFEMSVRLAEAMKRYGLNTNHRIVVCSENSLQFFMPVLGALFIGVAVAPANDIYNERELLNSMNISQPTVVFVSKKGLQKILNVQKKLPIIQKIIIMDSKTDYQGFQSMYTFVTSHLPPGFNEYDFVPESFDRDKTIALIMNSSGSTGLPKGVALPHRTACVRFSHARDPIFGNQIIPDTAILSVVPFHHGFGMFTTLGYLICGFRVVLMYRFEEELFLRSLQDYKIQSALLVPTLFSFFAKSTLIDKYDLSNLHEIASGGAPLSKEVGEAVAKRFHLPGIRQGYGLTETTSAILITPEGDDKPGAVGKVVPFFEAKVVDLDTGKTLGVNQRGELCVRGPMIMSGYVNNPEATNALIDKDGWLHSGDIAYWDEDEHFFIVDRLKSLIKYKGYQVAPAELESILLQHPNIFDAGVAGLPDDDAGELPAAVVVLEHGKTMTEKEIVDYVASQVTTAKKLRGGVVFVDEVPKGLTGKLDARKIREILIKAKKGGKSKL
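Biochemical qHTS of compounds, final roughly 60 µM downward over six points, against 10 nM purified firefly luciferase using Km concentrations of substrates (10 uM D-luciferin, 10 uM ATP) in Tris acetate pH 7.5 buffer; luminescence output.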
NPC1 promoter act: qHTS Assay for NPC1 Promoter Activators | AID 485313, 2010 | hit rate 2.4% among 320,000 | Potency, µM (titrated, usually from 9.22 µM), for the others: at the highest dose activation, actives largely listed as activators | Huh7 NPC1 promoter luciferase reporter, 24 h; further: % of control where 0% means no effect; nearly all actives have a fitted effect of over 60% in size
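Luciferase expression driven by the NPC1 promoter was measured in stably transfected Huh7 cells after a 24 h compound incubation, using a luciferase reagent and a luminescence read.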
Rab9 promoter act: qHTS Assay for Rab9 Promoter Activators; Huh7 Rab9 promoter-luciferase reporter, luminescence, 24 h; Potency, µM (top dose mostly 9.22 µM), for the others: at the top dose activation, negative = inhibition, most hits filed as activators; hit rate 2.8% among 320,000; AID 485297, 2010; further: % of control where 0% means no effect; nearly all actives have a fitted effect of over 60% in size
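Rab9 promoter-driven luciferase in stably transfected Huh7 cells; 1500 cells/well rested 2 h, exposed to compound in DMSO for 24 h at 37 °C, 5% CO2. Luminescence read 10 min after adding luciferase reagent at ambient temperature.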
Numbers without * were called inactive. The call rests on the fitted dose curve; in most records, active means well fitted curve in the direction sought with a large enough effect; inconclusive means small, poorly fitted or top-dose-only effect, or another doubt; inactive means no such curve, though single readings can be large; an effect the other way counts as inactive or inconclusive. Potency means the concentration at half of the fitted maximal effect.

How did COc1ccccc1NC(=O)c1ccccc1NC(=O)c1cccs1 do in these assays?
ELG1 genotoxic: 1.6%; FLuc counter: 19µM*; NPC1 promoter act: -2.6%; Rab9 promoter act: 0.0%

Results for Cc1cccc(-c2nnc(NC(=O)c3ccco3)s2)c1 ?
ELG1 genotoxic: 20.6µM*; FLuc counter: 10.7µM*; NPC1 promoter act: 2.82µM*; Rab9 promoter act: 3.16µM*

What do the screens show for `Cc1ccc(C(=O)Nc2ccccc2-c2ccccc2)o1`?
ELG1 genotoxic: -1.7%; SMN2 splice up: 24.8%; FLuc counter: inconclusive; NPC1 promoter act: -1.2%; Rab9 promoter act: -3.3%

How did Cc1ccc(C)c(N(C(=O)CNC(=O)c2ccco2)C(C(=O)NC2CCCCC2)c2ccncc2)c1 (configuration not stated) do in these assays?
ELG1 genotoxic: -0.5%; FLuc counter: 0.2%; NPC1 promoter act: -0.9%; Rab9 promoter act: -9.4%

Results for CCCCC(=O)Nc1sc2c(c1C(N)=O)CCC2 ?
ELG1 genotoxic: inconclusive; SMN2 splice up: inconclusive; FLuc counter: 21.3µM*; NPC1 promoter act: 21.0%; Rab9 promoter act: inconclusive

How did O=C(C1CCCN(Cc2ccccc2C(F)(F)F)C1)N1CCCCC1 (configuration not stated) do in these assays?
ELG1 genotoxic: -1.4%; SMN2 splice up: -7.5%; FLuc counter: 0.7%; NPC1 promoter act: 1.4%; Rab9 promoter act: -2.2%

Results for Cn1nc(C(F)(F)F)c(/C=N/OC(=O)c2ccccc2)c1Cl ?
ELG1 genotoxic: 1.2%; SMN2 splice up: -6.4%; FLuc counter: inconclusive; NPC1 promoter act: -1.9%; Rab9 promoter act: -7.0%

Results for CC(=O)Oc1ccc(-c2csc(Nc3cccnc3)n2)cc1 ?
ELG1 genotoxic: 9.2%; SMN2 splice up: -12.5%; FLuc counter: inconclusive; NPC1 promoter act: 17.2%; Rab9 promoter act: 2.4%

What do the screens show for `O=C(Nc1cccc(O)c1)c1cc(-c2ccco2)on1`?
ELG1 genotoxic: inconclusive; SMN2 splice up: 10.6%; FLuc counter: 0.953µM*; NPC1 promoter act: -2.0%; Rab9 promoter act: 1.5%

How did Cc1ccc(CSc2ncnc3c2cnn3-c2ccccc2)cc1 do in these assays?
ELG1 genotoxic: 3.7%; SMN2 splice up: -21.8%; FLuc counter: -19.9%; NPC1 promoter act: 2.1%; Rab9 promoter act: 7.2%

How did COc1cc(CNCCc2ccc(F)cc2)ccc1OCc1ccc(Cl)nc1 do in these assays?
ELG1 genotoxic: -8.1%; SMN2 splice up: -11.3%; FLuc counter: -1.2%; NPC1 promoter act: -1.7%; Rab9 promoter act: -3.9%

Results for Cc1ccc2oc(-c3ccccc3)nc2c1 ?
ELG1 genotoxic: inconclusive; SMN2 splice up: inconclusive; FLuc counter: 0.601µM*; NPC1 promoter act: 1.12µM*; Rab9 promoter act: 3.16µM*

How did COc1ccc(N2C(=O)CC(N(CCc3ccccc3)C(=O)/C=C/C(=O)O)C2=O)cc1 (configuration not stated) do in these assays?
ELG1 genotoxic: -0.3%; FLuc counter: 1.8%; NPC1 promoter act: 0.4%; Rab9 promoter act: -2.9%

Results for COc1ccc(OC)c(NC(=O)N2CCC3(CC2)Oc2ccccc2C(=O)N3Cc2ccccc2F)c1 ?
SMN2 splice up: -16.9%; FLuc counter: -3.8%

Results for CC(C)CC(=O)Nc1cccc(-c2nc3ccccc3[nH]2)c1 ?
ELG1 genotoxic: -2.0%; SMN2 splice up: inconclusive; FLuc counter: 16.9µM*; NPC1 promoter act: 2.4%; Rab9 promoter act: -5.8%

Results for CCCCC(=O)Nc1cccc(C(=O)Nc2ccccc2C(=O)O)c1 ?
ELG1 genotoxic: -4.2%; FLuc counter: 16.9µM*; NPC1 promoter act: -1.5%; Rab9 promoter act: 4.2%

How did Clc1cnc(N/N=C/c2cccs2)c(Cl)c1 do in these assays?
ELG1 genotoxic: inconclusive; SMN2 splice up: inconclusive; FLuc counter: 9.53µM*; NPC1 promoter act: 2.24µM*; Rab9 promoter act: 3.98µM*

How did O=C(NCCc1cccs1)C(c1ccccc1)c1ccccc1 do in these assays?
ELG1 genotoxic: -0.7%; FLuc counter: 8.7%; NPC1 promoter act: -4.8%; Rab9 promoter act: -3.6%
